Source: PubChem BioAssay AID1240 (Sanford-Burnham Center for Chemical Genomics, 2008)
In all, about 50,000 compounds went through this assay and about 800 (1.6%) showed an effect of 50% or more. Shown is part of a subset that was picked to be rich in strong results.

Biological target: Bcl-2-like protein 10 (Homo sapiens) (UniProt Q9HD36)
Test: Phenotype converters, Bcl-B/TR3 peptide binding displacement, primary biochemical FP (AID 1240);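 note: 0% = Bcl-B with tracer peptide and DMSO and 100% = tracer peptide lacking Bcl-B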
Settings: GST-Bcl-B / FITC-TR3 peptide fluorescence polarization; stronger effect = higher value; compound at 3.75 mg/L

Sequence of Bcl-2-like protein 10 (Homo sapiens) (Q9HD36 whole entry, looked up): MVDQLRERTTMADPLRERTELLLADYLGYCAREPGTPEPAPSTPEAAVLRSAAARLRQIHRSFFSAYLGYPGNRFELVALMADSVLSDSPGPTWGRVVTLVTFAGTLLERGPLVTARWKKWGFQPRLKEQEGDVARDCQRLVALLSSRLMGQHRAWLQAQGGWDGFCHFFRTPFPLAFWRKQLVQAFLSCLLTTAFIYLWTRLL

Row | Structure (SMILES) | displacement [%]
1 | CCn1nnnc1-c1ccc(OC)c(S(=O)(=O)Nc2ccc(F)cc2)c1 | 6.1
2 | O=C(Nc1ccc2nn(-c3ccc(Cl)cc3)nc2c1)c1cccnc1 | 29.6
3 | COc1ccc(CCNC(=O)c2ccc(Cl)c(Cl)c2)cc1OC | 6
4 | Cc1nnc(SCC(=O)Nc2ccc3c(c2)oc2ccccc23)s1 | -8.5
5 | C=CCN1C(=O)/C(=C\c2cc(C)n(-c3ccc([N+](=O)[O-])cc3)c2C)SC1=S | 14.9
6 | O=C1NC(=S)N(c2ccc(Cl)cc2)C(=O)C1=Cc1ccsc1 | 8.3
7 | COc1ccc(Cl)cc1C(=O)N(Cc1ccccc1)C(C)C | 11.9
8 | COc1cc(/C=C2\N=C(c3ccccc3)OC2=O)cc(Br)c1OCc1c(C)no[n+]1[O-] | -1.1
9 | CCOc1ccc(N(CC(=O)N2CCOCC2)S(=O)(=O)c2ccc(SC)cc2)cc1 | -1.3
10 | O=C(COc1cccc2ccccc12)NCc1cccnc1 | 8.3
11 | CCOC(=O)C1=C(C)N=c2s/c(=C\c3ccccc3OC)c(=O)n2C1c1ccc(C)cc1 (stereo unspecified) | -2.8
12 | Cn1c(-n2c(CCN3C(=O)c4ccccc4C3=O)nc3ccccc3c2=O)nc2ccccc21 | 66.3
13 | Cc1ccsc1/C=C1\SC(=S)N(c2ccccc2)C1=O | 126
14 | O=C1NC(=O)N(c2ccc(Br)cc2)C(=O)/C1=C/c1ccc(-c2cccc([N+](=O)[O-])c2)o1 | 138
15 | CC(=O)NCCc1c(C)n(Cc2ccccc2)c2ccccc12 | 20.2
16 | O=C(NCc1cccnc1)C(=O)N1CCCCC1 | -1.4
17 | COc1cc(C2NC(=O)c3c(sc4c3CCN(C)C4)N2)cc(OC)c1OC (stereo unspecified) | 3.2
18 | O=c1[nH]c(=O)n(-c2ccccc2)c(O)c1C(c1cccnc1)c1c(O)n(-c2ccccc2)c(=O)[nH]c1=O | -5
19 | Cc1ccsc1/C=c1\sc2nc3ccccc3n2c1=O | -8.5
20 | COCCOC(=O)c1ccc(NC(=O)COc2cccc(C)c2C)cc1 | 1.9
21 | CCOCCOC(=O)C1=C(C)NC2=C(C(=O)CC(C)(C)C2)C1c1cccc(Cl)c1Cl (stereo unspecified) | 3.1
22 | C=CCn1c(O)c(C2=c3cc(Cl)ccc3=NC2=O)sc1=S | -14.2
23 | O=C1NC(=Nc2ccc(Br)cc2)S/C1=C\c1ccc2c(c1)OCO2 | 68.8

Row | Structure (SMILES) | displacement [%]
24 | COc1ccccc1N1C(=O)NC(=O)/C(=C/c2ccc(OC)c3ccccc23)C1=O | 5.3
25 | COc1ccccc1/C=C1\SC(=S)N(Cc2ccco2)C1=O | 1
26 | COc1ccccc1N1C(=O)c2cccc3c(N4CCN(C)CC4)ccc(c23)C1=O | 157
27 | CC1=C(C#N)c2nc(N)c(C#N)c(C)c2/C1=C\c1ccc(C)o1 | -4.4
28 | CNc1ccc2[nH]nc3c2c1C(=O)c1ccccc1-3 | 173
29 | COc1ccccc1NC(=O)c1c(NC(=O)Cc2ccccc2)sc2c1CCCCC2 | 9.3
30 | CCOC(=O)C1=C(C)N=c2s/c(=C\C=C\c3ccco3)c(=O)n2C1c1ccc(OC)cc1 (stereo unspecified) | 63.9
31 | COCCCNC(=O)/C(=C/c1ccc(-c2ccc(Br)cc2)o1)NC(=O)c1ccccc1 | -6.6
32 | CCN(CC)c1ccc(/C=C2\SC(=S)N(CCc3ccccc3)C2=O)cc1 | 86
33 | N#C/C(=C\c1cccs1)c1nc(-c2ccc(Cl)cc2Cl)cs1 | 129
34 | COc1ccccc1/C=C1\SC(=N)N(c2ccc(F)cc2)C1=O | -8.6
35 | Clc1ccc(N2CCN(N=Cc3c(Cl)cccc3Cl)CC2)cc1 | 8.5
36 | CN1CCN(c2ccc3c4c(cccc24)C(=O)c2ccccc2-3)CC1 | 2.9
37 | Cc1cc(NC(=O)c2cccc(F)c2)ccc1NC(=O)c1ccccc1 | -3.3
38 | CC1(C)CC(NCC(=O)OC2CCCCC2)CC(C)(C)N1 | 12.1
39 | O=C1c2ccccc2C(=O)c2c1cc(Cl)cc2N1CCCCC1 | 2.8
40 | Cc1cc(C)c(C(=O)/C(=C/c2ccc(I)cc2)c2ccccc2)c(=O)[nH]1 | -1.1
41 | COc1ccc(/C=C2/SC(=Nc3ccc(O)cc3)NC2=O)cc1 | -15.9
42 | N#C/C(=C/c1c[nH]c2ccccc12)C(=O)Nc1cccc(Br)c1 | 90.7
43 | CC(=O)CCc1oc2ccc([N+](=O)[O-])cc2c1-c1ccc(C)o1 | 3.5
44 | CCOc1ccc2nc(NC(=O)c3ccccc3O)sc2c1 | -1
45 | CCC1=NN2C(=N)/C(=C/c3ccc(-c4ccccc4C(=O)OC)o3)C(=O)N=C2S1 | 3.5
46 | CN1CCN(C(=O)CCN2C(=O)c3cccc4cccc(c34)C2=O)CC1 | 18.2

Row | Structure (SMILES) | displacement [%]
47 | O=C(Nc1ccc2c(c1)OCCO2)c1ccc(Br)cc1 | -0.2
48 | Cc1ccsc1/C=C(\C#N)c1nc(-c2cccc(Br)c2)cs1 | 95.2
49 | Cc1cc(C)cc(N2C(=O)NC(=O)/C(=C\c3ccc(N(C)C)cc3)C2=O)c1 | 127
50 | Clc1ccc2nc(N/N=C/c3ccc4ncccc4c3)nc(-c3ccccc3)c2c1 | -2.6
51 | O=C(C1CCCC1)N1CCN(c2ccc(F)cc2)CC1 | -0.9
52 | COc1cccc(OC)c1C(=O)NCc1ccc(C)cc1 | 2.7
53 | c1ccc2c(c1)nc(N1CCOCC1)c1ccccc12 | -0.6
54 | COc1ccc(/C=C2\C=C(c3ccc(C)cc3)OC2=O)cc1[N+](=O)[O-] | 6.6
55 | CN(C)c1ccc(/C=c2\sc3nc4ccccc4n3c2=O)cc1 | 107
56 | CC1=C(C#N)C(=O)NC(=O)/C1=C\c1ccc(-c2cccc(Cl)c2)o1 | 24.7
57 | CN1C(=O)/C(=C\c2ccc(-c3ccc(F)c(Cl)c3)o2)SC1=S | 3.9
58 | CCOC(=O)c1ccccc1NC(=O)c1ccc(N(Cc2ccc(Cl)cc2)S(C)(=O)=O)cc1 | 12.1
59 | O=C(CCN1C(=O)/C(=C/c2ccc(Cl)cc2)SC1=S)Nc1nccs1 | 14.9
60 | O=CN1CCN(c2nc(-c3ccccc3)c3cc(Br)ccc3n2)CC1 | 84.9
61 | CCc1ccc(NC(=O)C2CC(=O)N=C(N)S2)cc1 (stereo unspecified) | -2.4
62 | O=C1CCCCC1Oc1ccc2c(-c3ccccc3)cc(=O)oc2c1 (stereo unspecified) | -9.6
63 | COc1sc(SC)cc1/C=N/NC(=O)C(NC(=O)c1ccccc1)c1n[nH]c(=O)c2ccccc12 (stereo unspecified) | -7.7
64 | O=C(Cc1ccc(Cl)cc1)Nc1ccc2c(c1)OCCO2 | 0.4
65 | Cc1c(NC(=O)/C=C/c2cn(-c3ccccc3)nc2-c2ccc(F)cc2)c(=O)n(-c2ccccc2)n1C | 12.2
66 | COc1cc(C=O)ccc1Oc1ccc([N+](=O)[O-])cc1 | 5
67 | COc1ccccc1C1=N/C(=C\c2ccc3c(c2)OCO3)C(=O)O1 | 111
68 | Cc1ccc(/C=C/C(=O)Nc2cccc3ncccc23)o1 | 27.1
69 | O=c1/c(=C/c2ccc(-c3ccc(Cl)cc3)o2)sc2nc3ccccc3n12 | 10.9

Row | Structure (SMILES) | displacement [%]
70 | COc1ccc(/C=C2\C(=O)NC(=O)N(c3cccc(Br)c3)C2=O)cc1OC | 120
71 | O=C(NC(=S)Nc1ccc2oc3ccccc3c2c1)c1ccccc1 | 91.8
72 | Cc1ccc2nc(-c3ccc(OCC(=O)N/N=C/c4ccc([N+](=O)[O-])o4)cc3)cc(-c3ccccc3)c2c1 | -16.7
73 | COc1cc(/C=C2\C(=O)NC(=O)N(c3ccc(C)cc3)C2=O)ccc1OCc1ccccc1 | 38.6
74 | Cc1ccc(C(=O)Nc2c(C(=O)N3CCC(Cc4ccccc4)CC3)cnn2-c2ccccc2)cc1 | -8.3
75 | O=C(Nc1cccnc1)c1cccc(C(=O)Nc2cccnc2)n1 | -7.2
76 | O=C(Nc1ccc(I)cc1)c1ccc(Cl)cc1Cl | 6.9
77 | O=c1/c(=C/c2cn(Cc3ccc(F)cc3)c3ccccc23)sc2nc3ccccc3n12 | 2.3
78 | COc1ccc(-c2cc(CC(=O)c3ccccc3)cc(-c3ccc(OC)cc3)n2)cc1 | 7.7
79 | N#C/C(=C\N1CCOCC1)c1ccccc1 | -0.9
80 | Cc1nc2c(sc3nc(C)c(C)c(C)c32)c(=O)o1 | 0
81 | CN1C(=O)/C(=C\c2ccccc2OCCOc2ccc([N+](=O)[O-])cc2)SC1=S | 133
82 | O=C(NCCNc1ccc(Cl)cc1[N+](=O)[O-])c1ccccc1F | -0.6
83 | O=C(Nc1ccc(Cl)cc1)Nc1ccc([N+](=O)[O-])cc1Br | 3.9
84 | CC(NC(=O)COc1ccc(/C=N/NS(=O)(=O)c2ccccc2)cc1)c1ccccc1 (stereo unspecified) | 4
85 | CC(=O)c1cccc(NC(=O)/C(=C\c2ccc(Br)cc2)NC(=O)c2ccc(C)cc2)c1 | 2.4
86 | CCOC(=O)c1ccc(-n2c(C)cc(C=C3C(=O)c4ccccc4C3=O)c2C)cc1 | 11.9
87 | Cn1c2ccccc2c2cc(C3Nc4ccccc4C(=O)N3Cc3ccco3)ccc21 (stereo unspecified) | 10.3
88 | CC(=O)NC1=NC(=O)/C(=C\c2ccc(-c3ccc(C(=O)O)cc3)o2)S1 | -27
89 | CCc1ccc(NC(=O)CC2Nc3ccccc3NC2=O)cc1 (stereo unspecified) | -35.7
90 | O=C(O)c1cccc(NC2=C(Cl)C(=O)N(c3ccc(Cl)cc3)C2=O)c1 | 32
91 | O=C(Nc1ccccc1Cl)c1cncc(Br)c1 | 118
92 | CCCCCC(=O)N1c2ccccc2NC2=C(C(=O)CC(c3ccc(OC)cc3)C2)C1c1ccco1 (stereo unspecified) | -3.9

Row | Structure (SMILES) | displacement [%]
93 | O=C(/C=C/c1ccc(-c2cccc([N+](=O)[O-])c2)o1)c1cc2ccccc2o1 | 119
94 | c1ccc(CCSc2nc3ccccc3[nH]2)cc1 | 6.2
95 | Cc1ccc2nsnc2c1NC(=O)c1ccc(-c2cccc([N+](=O)[O-])c2)o1 | 105
96 | CCOP(=O)(OCC)/C(=C(\NC(=O)c1ccccc1)C(=O)Nc1ccccc1C(F)(F)F)c1ccccc1 | 12.2
97 | Cc1c(C=O)c(=O)oc2c3c4c(cc12)CCCN4CCC3 | 148
98 | O=S(=O)(O)c1nc2ccccc2n1-c1ccccc1 | -9.1
99 | O=C(/C=C/c1ccc(S(=O)(=O)Nc2ccccc2)cc1)C1C(=O)c2ccccc2C1=O | 31.1
100 | CCN(CC)c1ccc(/C=C2/C(=O)NN(c3cccc(Cl)c3)C2=O)c(O)c1 | 1.9
101 | Cc1ccc(-c2nc3ccccc3[nH]2)s1 | 0.7
102 | CC(=O)N1C(=O)/C(=C\C(=O)c2ccc([N+](=O)[O-])cc2)c2ccccc21 | 0.8
103 | Cc1ccc(/C=C/C(=O)Nc2cccc3ccccc23)o1 | -7.3
104 | CCOc1cc(/C=C2\SC(=S)N(Cc3ccco3)C2=O)ccc1O | -18.8
105 | Cc1cccn2c(=O)c(/C=N/NC(=O)c3ccccc3O)c(N3CCCCC3)nc12 | 130
106 | N#C/C(=C\c1ccc(O)cc1)c1nc(-c2ccc(-c3ccccc3)cc2)cs1 | 21.6
107 | COc1ccc(Cl)cc1N=Cc1c(O)[nH]c(=O)[nH]c1=O | 10.3
108 | COc1ccc(C2=C/C(=C/c3cccs3)C(=O)O2)cc1 | 7.8
109 | CNC(=O)COc1ccc(C23CC4CC(CC(C4)C2)C3)cc1 | 1.4
110 | Cc1ccc(C(=O)N2CCC(C(N)=O)CC2)cc1[N+](=O)[O-] | -0.2
111 | CCOc1cccc(C(=O)Nc2ccc(C(=O)Nc3cccc(-c4nc5ccccc5o4)c3)cc2)c1 | 0.7
